The values below come from PubChem BioAssay (Tox21).

SMILES strings stand for the structures. Results filed as inconclusive are left out. Activity calls are given as the source filed them. Unless noted, calls come from the whole dose curve; as a rule, active = well fitted curve in the direction sought with a large enough effect in the repeat runs; inconclusive = weak or mixed curves; inactive = no such curve, though single readings can be large; an effect the other way counts as inactive or inconclusive.

Assay [1] is described as follows: qHTS assay for small molecules that induce genotoxicity in human embryonic kidney cells expressing luciferase-tagged ATAD5 (AID 651632). Note: nearly all actives have a fitted effect of over 15% in size. The gist of the method: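 ATAD5-luc HEK293T, 2,000 cells/well; cpd or DMSO pin-transferred; 16 hr, 37C/5% CO2; Amplite 30 min RT; luminescence.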
On the technique in general: qHTS replaces the single test concentration by a dilution series.

Assay [2] in a line: qHTS assay for small molecule agonists of the p53 signaling pathway - cell viability (AID 651633; calls by dose curve; note: nearly all actives have a fitted effect of over 30% in size; note: potency is the fitted concentration of half-maximal effect). The gist of the method: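 p53RE-bla cells were treated with compound for 16 hours at 37 C. Cytotoxicity was then measured as CellTiter-Glo luminescence after 30 min at room temperature.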
Assay [3] in a line: qHTS assay for small molecule disruptors of the mitochondrial membrane potential - cell viability (AID 720634; calls by dose curve;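 note: human HepG2 liver cancer cells; series mostly up to about 83 µM; nearly all actives have a fitted effect of over 20% in size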). The essentials: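 Cells: HepG2, 2,000/well, attached overnight. Compound 1 hr, 37 C/5% CO2. +m-MPI dye, +CellTiter-Glo 30 min RT. Readout: luminescence (ATP).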
Assay [4] can be described thus: qHTS assay to test for compound auto fluorescence at 535 nm (green) in HepG2 cells (AID 720675).
Assay [5] can be described thus: qHTS assay to test for compound auto fluorescence at 460 nm (blue) in HEK293 cells (AID 720678). The essentials: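 Cells were seeded and left to adhere for 4-5 hr at 37C. Compounds were then pin-transferred. After an overnight incubation at 37C under 5% CO2, intrinsic fluorescence at 405/460 nm was measured and referenced to triamterene.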
Assay [6] in a line: qHTS assay to test for compound auto fluorescence at 590 nm (red) in HEK293 cells (AID 720679). The gist of the method:
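Each well held 2,000 HEK293 cells in medium containing 10% dialyzed FBS. Following 4-5 hr attachment at 37C, 23 nL test compound or DMSO was added; plates sat overnight, and red fluorescence (540/590nm) was recorded.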

Assay [7] can be described thus: qHTS assay to test for compound auto fluorescence at 460 nm (blue) in HEK293 cell free culture (AID 720681). The essentials:
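Compounds were added to cell-free DMEM with 10% FBS and fluorescence read directly. The blue channel used 405 nm excitation and 460 nm emission, with triamterene as the reference fluorophore.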

The nature of assay [8]: qHTS assay to test for compound auto fluorescence at 535 nm (green) in HEK293 cell free culture (AID 720682). The essentials:
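Green-label autofluorescence (485 nm excitation, 535 nm emission) measured on compound added to cell-free culture medium (DMEM, 10% FBS). Output is expressed relative to fluorescein.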

Assay [9] in a line: qHTS assay to test for compound auto fluorescence at 590 nm (red) in HepG2 cell free culture (AID 720684). The essentials: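 Compound was pinned into wells holding MEM with 10% FBS and no cells, and red fluorescence was read at Ex/Em 540/590 nm. Signal is expressed as auto fluorescence equivalency relative to Rose Bengal sodium.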
Assay [10] can be described thus: qHTS assay to test for compound auto fluorescence at 460 nm (blue) in HepG2 cell free culture (AID 720685). The gist of the method: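 Compound (23 nL) or DMSO pinned into cell-free MEM with 10% FBS; blue fluorescence read at 405/460 nm excitation/emission, expressed as auto-fluorescence equivalency to triamterene.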
The nature of assay [11]: qHTS assay to test for compound auto fluorescence at 535 nm (green) in HepG2 cell free culture (AID 720686).
Assay [12] can be described thus: qHTS assay to test for compound auto fluorescence at 460 nm (blue) in HepG2 cells (AID 720687). The essentials: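 HepG2 cells in MEM with 10% FBS, attached overnight at 37 C, were exposed to compound or DMSO for 1 hr at 37 C, 5% CO2. Blue fluorescence was read at 405/460 nm, with triamterene as reference fluorophore.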
Assay [13] can be described thus: qHTS assay for identifying genotoxic compounds that show differential cytotoxicity against isogenic chicken DT40 cell lines with known DNA damage response pathways - wild type cell line (AID 743012). Note: nearly all actives have a fitted effect of over 60% in size. Note: potency is the fitted concentration of half-maximal effect. The gist of the method: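 Wild type DT40, 300 cells/well, ~0.5 h settle at 37 C/5% CO2; compounds in DMSO added by pintool; 40 h at 37 C/5% CO2; CellTiter-Glo, 30 min RT; luminescence.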

A short description of assay [14]: qHTS assay for identifying genotoxic compounds that show differential cytotoxicity against isogenic chicken DT40 cell lines with known DNA damage response pathways - Rad54/Ku70 mutant cell line (AID 743015). Note: nearly all actives have a fitted effect of over 60% in size. Note: potency is the fitted concentration of half-maximal effect.
Assay [15] can be described thus: qHTS assay to identify small molecule antagonists of the androgen receptor (AR) signaling pathway - cell viability counter screen (AID 743033; note: nearly all actives have a fitted effect of over 45% in size).
A short description of assay [16]: qHTS assay to identify small molecule antagonists of the androgen receptor (AR) signaling pathway using the MDA cell line - cell viability counter screen (AID 743041; note: nearly all actives have a fitted effect of over 45% in size). The gist of the method: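 MDA-kb2 AR-luc cells (MMTV-luciferase, AR/GR responsive) treated with compounds plus R1881 agonist for 16 h at 37C. CellTiter-Fluor added at 15.5 h; fluorescence read after 30 min in the same wells.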

Assay [17] is described as follows: qHTS assay to identify small molecule antagonists of the estrogen receptor alpha (ER-alpha) signaling pathway - cell viability counter screen (AID 743074; calls by dose curve;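 note: HEK293 cells carrying ER-alpha-UAS-bla reporter stimulated with 17beta-estradiol; nearly all actives have a fitted effect of over 45% in size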; note: potency is the fitted concentration of half-maximal effect).
For another assay, the target named is Aromatase (Homo sapiens) (UniProt P11511). Description: qHTS assay to identify aromatase inhibitors (AID 743083). Note: nearly all actives have a fitted effect of over 55% in size. Note: potency is the fitted concentration of half-maximal effect.
Assay [18] is described as follows: qHTS assay to identify aromatase inhibitors - cell viability counter screen (AID 743084).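 Note: cells stimulated with testosterone during compound exposure; nearly all actives have a fitted effect of over 55% in size.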
The target of assay [19] is Aryl hydrocarbon receptor (Homo sapiens) (UniProt P35869). Description: qHTS assay to identify small molecule that activate the aryl hydrocarbon receptor (AhR) signaling pathway (AID 743085). Note: nearly all actives have a fitted effect of over 15% in size. Note: potency is the fitted concentration of half-maximal effect. The gist of the method: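 HepG2 cells stably carrying a 20-DRE firefly luciferase reporter (HG2L7.5c1) treated with compound for 24 hr at 37C. Luciferase read by ONE-Glo luminescence, with CellTiter-Fluor viability read first.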
Sequence of Aryl hydrocarbon receptor (Homo sapiens) (P35869 whole entry, looked up): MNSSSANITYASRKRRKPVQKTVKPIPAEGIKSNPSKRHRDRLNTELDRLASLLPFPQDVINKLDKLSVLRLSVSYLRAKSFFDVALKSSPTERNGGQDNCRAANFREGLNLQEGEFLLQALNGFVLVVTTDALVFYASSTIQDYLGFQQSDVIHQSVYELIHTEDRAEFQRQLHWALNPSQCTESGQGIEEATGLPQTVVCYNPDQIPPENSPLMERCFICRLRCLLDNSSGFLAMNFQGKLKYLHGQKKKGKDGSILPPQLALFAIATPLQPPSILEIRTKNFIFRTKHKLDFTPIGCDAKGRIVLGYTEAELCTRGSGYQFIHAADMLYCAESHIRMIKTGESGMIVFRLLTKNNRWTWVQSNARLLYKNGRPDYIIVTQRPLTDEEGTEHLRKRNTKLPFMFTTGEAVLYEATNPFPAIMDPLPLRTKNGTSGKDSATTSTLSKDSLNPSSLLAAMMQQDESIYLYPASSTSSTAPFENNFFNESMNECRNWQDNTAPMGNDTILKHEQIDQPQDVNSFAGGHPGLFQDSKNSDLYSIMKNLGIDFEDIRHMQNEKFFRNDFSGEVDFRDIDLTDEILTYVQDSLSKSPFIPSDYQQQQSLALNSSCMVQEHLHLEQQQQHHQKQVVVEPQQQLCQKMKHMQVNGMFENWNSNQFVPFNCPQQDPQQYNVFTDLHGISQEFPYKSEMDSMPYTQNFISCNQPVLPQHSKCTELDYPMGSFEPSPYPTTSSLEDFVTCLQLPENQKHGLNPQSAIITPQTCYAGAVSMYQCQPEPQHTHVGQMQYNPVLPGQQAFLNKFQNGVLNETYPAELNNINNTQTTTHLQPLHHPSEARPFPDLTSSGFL

Sequence of Aromatase (Homo sapiens) (P11511 whole entry, looked up): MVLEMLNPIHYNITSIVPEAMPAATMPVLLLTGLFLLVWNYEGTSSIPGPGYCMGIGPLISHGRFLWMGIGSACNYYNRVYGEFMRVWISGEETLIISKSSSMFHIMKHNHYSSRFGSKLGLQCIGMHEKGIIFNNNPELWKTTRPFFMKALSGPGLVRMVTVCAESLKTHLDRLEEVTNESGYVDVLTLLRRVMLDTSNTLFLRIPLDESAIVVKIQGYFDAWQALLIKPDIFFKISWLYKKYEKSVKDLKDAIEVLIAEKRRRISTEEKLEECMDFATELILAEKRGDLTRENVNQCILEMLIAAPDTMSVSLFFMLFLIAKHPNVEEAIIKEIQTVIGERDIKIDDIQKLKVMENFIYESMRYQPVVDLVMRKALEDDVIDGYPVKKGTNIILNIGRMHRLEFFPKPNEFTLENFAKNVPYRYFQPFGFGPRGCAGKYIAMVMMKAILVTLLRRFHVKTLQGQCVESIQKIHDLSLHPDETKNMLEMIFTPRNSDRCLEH

Take `CN[C@@]1(c2ccccc2Cl)CCCCC1=O`: the Potency entry in [1], in assay [2], in assay [3], in [4], in assay [5] and in assay [7] was “inactive” in each case. Further, the Potency entry in assay [8], in assay [10], in assay [11], in assay [12], in assay [13] and in assay [14] was “inactive” in each case. Further, the Potency result (in assay [15]; in [16]; in assay [17]; with Aromatase (Homo sapiens); in assay [18]; in [19]) was “inactive” in each case. In addition, the result in assay [6] and in [9] was inactive.

With `O=C1CN=C(c2ccccc2)c2cc(Cl)ccc2N1`, the Potency result in assay [1], in [2], in assay [3], in assay [4], in assay [5] and in [7] was “inactive” throughout. Further, the Potency entry in assay [10], in assay [11], in [12], in assay [15], in assay [16] and in [17] was “inactive” each time. Further, the Potency result (in the assay with Aromatase (Homo sapiens); in [18]; in assay [19]) was “inactive” throughout. Also, the call in assay [6] and in assay [9] was inactive.

Consider `COC(=O)[C@H]1[C@@H](OC(=O)c2ccccc2)C[C@@H]2CC[C@H]1N2C`, for which the Potency entry in assay [1], in assay [2], in assay [3], in assay [4], in [5] and in assay [7] was “inactive” throughout. In addition, the Potency entry in [8], in assay [10], in [11], in assay [12], in [13] and in assay [14] was “inactive” in each case. Further, the Potency result (in assay [15]; in [16]; in assay [17]; with Aromatase (Homo sapiens); in assay [18]; in [19]) was “inactive” throughout. For the same compound, the call in assay [6] and in [9] was inactive.

For `C[C@@H]1[C@H](O)[C@@H](C)/C=C/C=C/CC/C=C/C=C/C=C/C=C/[C@H](O[C@H]2O[C@@H](C)[C@H](O)[C@@H](N)[C@H]2O)CC2O[C@](O)(C[C@@H](O)[C@H](O)CC[C@@H](O)C[C@@H](O)C[C@@H](O)CC(=O)O[C@H]1C)C[C@H](O)[C@H]2C(=O)O`, the Potency entry in [1], in [2], in [3], in [4], in assay [5] and in [7] was “inactive” each time. The Potency entry in assay [8], in [10], in assay [11], in assay [12], in assay [13] and in assay [14] was “inactive” throughout. Further, the Potency result (in assay [15]; in assay [16]; in assay [17]; with Aromatase (Homo sapiens); in [18]; in [19]) was “inactive” in each case. For the same compound, the compound was classed as inactive in [6] and in [9].

With `Cc1cc(C)cc(C(=O)OC2C[C@H]3CC[C@@H](C2)N3C)c1` (some centres not stated), the Potency entry in [1], in assay [2], in assay [3], in [4], in [5] and in assay [7] was “inactive” each time. In addition, the Potency result in [8], in assay [10], in assay [11], in [12], in [15] and in assay [16] was “inactive” each time. Besides, the Potency result (in assay [17]; in the assay with Aromatase (Homo sapiens); in assay [18]) was “inactive” in each case. Also, the call in assay [6] and in assay [9] was inactive. Further, the Potency is 2.98 µM (active) in assay [13] and 5.31 µM (active) in assay [14].

In the case of `CCCCCc1cc(O)c2c(c1)OC(C)(C)c1ccc(C)cc1-2`, the Potency entry in assay [1], in [4], in [7], in assay [8], in assay [10] and in assay [11] was “inactive” throughout. In addition, the Potency result in [12] and in assay [15] was “inactive” each time. Moreover, the Potency is 11.9 µM (active) in [2]; 9.44 µM (active) in assay [13]; 11.9 µM (active) in [14]; 23.9 µM (active) in assay [17]; 13.3 µM (active) in the assay with Aromatase (Homo sapiens); 3.35 µM (active) in [19]. Further, the result in assay [6] and in assay [9] was inactive.
